# Reference: PubChem BioAssay AID2315 (National Center for Advancing Translational Sciences (NCATS), 2010)
# Among all 290,000 compounds or so, about 27,000 (9.3%) were called active. No stated cut-off is given here; in the data, active means inhibition mostly above about 28% (no sharp cut-off); inactive means mostly below about 43%. Many of the other results were omitted from the sample, so actives are more common in it than they were.
# Experiment: A qHTS for Small Molecule Inhibitors of Shiga Toxin; further: 0% is about no effect
# Conditions: Vero cells, Shiga toxin protein synthesis inhibition reporter; at 38.7 µM, stronger effect = higher value
row,SMILES,inhibition
1,O=C1/C(=C/c2cccs2)SC(=S)N1C1CCS(=O)(=O)C1 (configuration not stated),-16.1% (inactive)
2,CCCCn1c(N)c(N(CCOC)C(=O)c2oc3ccc(OC)cc3c2C)c(=O)[nH]c1=O,-5% (inactive)
3,Cc1ccc(S(=O)(=O)NC(=O)c2cccc(C)c2)cc1,18.1% (inactive)
4,COC(=O)C1CCN(C(=O)c2cc(=O)[nH]c3ccccc23)CC1,-11.7% (inactive)
5,Cc1ccc2c(C)c(C(=O)N(C)Cc3ccncn3)oc2c1C,4.22% (inactive)
6,COc1ccc(NC(=O)C(C)N2c3cccc4cccc(c34)S2(=O)=O)c(OC)c1 (configuration not stated),-11.7% (inactive)
7,Cc1cccc(C(=O)Nc2nnc(Cc3c[nH]c4ccccc34)s2)c1,-6.89% (inactive)
8,NS(=O)(=O)c1ccc(CCNC(=O)c2ccc(Cl)cc2[N+](=O)[O-])cc1,12.8% (inactive)
9,CCOc1ccc(/C=N/NC(=O)C(C)Sc2ccccn2)cc1OCC (configuration not stated),-9.85% (inactive)
10,CC(C)(C)n1nnnc1C(c1ccccc1F)N1CCN(C(=O)c2ccco2)CC1 (configuration not stated),2.73% (inactive)
11,Cc1nn(-c2ccccc2)c(NC(=O)c2cccs2)c(-c2ccc(Cl)cc2)c1=O,7.45% (inactive)
12,CCOc1ccc(S(=O)(=O)NCCCn2ccnc2)cc1NC(C)=O,-15.3% (inactive)
13,O=C(NCCc1ccccc1)c1ccc2c(c1)N(Cc1ccccc1)CCS2,59.8% (active)
14,Cc1noc(NS(=O)(=O)c2ccc(N/C=C/C(=O)c3ccccc3)cc2)c1C,71.6% (active)
15,CCN1/C(=C/C(=S)Nc2ccccc2)Sc2ccccc21,62.5% (active)
16,CSc1ccccc1N1CCN(CCCCCC(=O)NC2CCCc3ccccc32)CC1 (configuration not stated),-5.33% (inactive)
17,C#CC(CCN1CCCCC1)(OC)c1ccccc1 (configuration not stated),-17.9% (inactive)
18,COCCCNC(=S)NC(=O)c1ccccc1,50.8% (active)
19,CN1CCN(Cc2c(O)ccc3c2oc(=O)c2ccccc23)CC1,23.3% (inactive)
20,COc1cccc(OC)c1C(=O)Nc1c(C(=O)N2CCN(c3ccccn3)CC2)oc2ccccc12,3.52% (inactive)
21,CC1(C)Cc2c(sc(NC(=O)C(=O)N3CCOCC3)c2C#N)CO1,-10.6% (inactive)
22,CC(C)C[C@H](NC(=O)N1CCn2c1nc1ccccc12)C(=O)NC1CC1,23.3% (inactive)
23,CC(C)(C)c1ccc(C(=O)CSc2ncn[nH]2)cc1,63.4% (active)
24,Cc1cc2cc(CNC(=O)c3ccc(S(=O)(=O)N4CCOCC4)cc3)ccc2[nH]1,-6.18% (inactive)
25,Cc1ccc(C(=O)N/C(=C/c2cccnc2)C(=O)O)cc1,14.9% (inactive)
26,Cc1ccc(SCC(=O)c2cc(C)c(OC(=S)N(C)C)c(C)c2)cc1,37.1% (inactive)
27,CN(C)c1ccc(CNC(=O)CN2C(=O)COc3ccc(S(=O)(=O)N4CCCC4)cc32)cc1,-2.88% (inactive)
